Assay outcomes as filed in PubChem.
Rows were chosen to be rich in hits. Some 3.4% of all compounds tested hit in one or more screens of this group.
LMP1 NFkB inh – inhibitors of Epstein-Barr LMP1-induced NF-kappaB reporter. inhibition, % at 12.5 µM. AID 504558. LMP1-induced NF-kappaB luciferase reporter cells, luminescence. 0.69% of 350,000 active; in the data active means inhibition above about 41%;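 further: 0% = neutral control wells and 100% = reference inhibitor control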
TWEAK-Fn14 inh – TWEAK-Fn14 signaling inhibition; TWEAK-stimulated Fn14 reporter cells, luciferase luminescence, 8 h; 2% of 360,000 active; inhibition, % at 10 µM; in the data active means inhibition above about 50%
HIF-2a block – inhibitors of HIF-2a; inhibition, % at 18.8 µM; 786-0 RCC cells HIF-2a reporter, luciferase luminescence, overnight; 0.72% of 360,000 active;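 active means inhibition of the luminescence signal of 40% or more relative to plate controls, in a single-dose primary screen at 18.75 µM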
Shn3 3UTR inh – inhibitors of Schnurri-3 3'UTR reporter in osteoblasts; Clone20 osteoblast Shn3 3'UTR firefly luciferase, 24 h; inhibition, % at 12.5 µM; 0.52% of 360,000 active; AID 588674;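 active means mean inhibition of at least 75% with every replicate also reaching 75%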;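 further: 0% = median of neutral control wells and 100% = pilot-screen positive control compound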
TRPM1 prom inh – MITF TRPM1 promoter inhibition in SK-MEL-5 cells; SK-MEL-5 TRPM1 promoter luciferase, 24 h; inhibition, % at 12.5 µM; 0.83% of 330,000 active;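 active means mean inhibition across replicates of 60% or more, whatever share of single replicates reaches that level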
TROY signal inh – blocks TROY-dependent signaling in reporter cells | Q293 LMP1-TROYcd NF-kB luciferase reporter, 4 h | inhibition, % at 10 µM | AID 1347056 | 0.98% of 360,000 active;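 active means compounds whose plate-normalised and pattern-corrected inhibition of the luciferase reporter signal at the single screening dose is 50% or more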
Mdm2 MdmX conf – Mdm2/MdmX (human) interaction inhibition, confirmed | shares compounds with HIF-2a block | SaOS-2 split-luciferase Mdm2/MdmX complementation, luminescence | inhibition, % at 8 µM | 99% of 740 active;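 active means mean inhibition of the luminescence signal across two replicates at or above 26 percent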
Target sequence (O15151 whole entry, looked up): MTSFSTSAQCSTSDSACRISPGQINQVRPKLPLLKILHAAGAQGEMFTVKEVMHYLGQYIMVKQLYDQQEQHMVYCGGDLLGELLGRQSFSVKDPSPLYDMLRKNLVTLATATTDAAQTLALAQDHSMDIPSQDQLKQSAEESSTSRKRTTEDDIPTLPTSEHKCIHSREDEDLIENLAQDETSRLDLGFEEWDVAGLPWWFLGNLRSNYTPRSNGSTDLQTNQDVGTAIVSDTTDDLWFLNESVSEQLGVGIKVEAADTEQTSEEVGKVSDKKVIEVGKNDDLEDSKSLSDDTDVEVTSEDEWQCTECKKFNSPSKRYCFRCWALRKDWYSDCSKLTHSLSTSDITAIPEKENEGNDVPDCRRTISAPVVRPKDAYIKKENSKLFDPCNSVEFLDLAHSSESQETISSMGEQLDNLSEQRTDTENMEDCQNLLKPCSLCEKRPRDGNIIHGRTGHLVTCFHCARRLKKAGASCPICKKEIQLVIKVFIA
Target sequence (Q00987 whole entry, looked up): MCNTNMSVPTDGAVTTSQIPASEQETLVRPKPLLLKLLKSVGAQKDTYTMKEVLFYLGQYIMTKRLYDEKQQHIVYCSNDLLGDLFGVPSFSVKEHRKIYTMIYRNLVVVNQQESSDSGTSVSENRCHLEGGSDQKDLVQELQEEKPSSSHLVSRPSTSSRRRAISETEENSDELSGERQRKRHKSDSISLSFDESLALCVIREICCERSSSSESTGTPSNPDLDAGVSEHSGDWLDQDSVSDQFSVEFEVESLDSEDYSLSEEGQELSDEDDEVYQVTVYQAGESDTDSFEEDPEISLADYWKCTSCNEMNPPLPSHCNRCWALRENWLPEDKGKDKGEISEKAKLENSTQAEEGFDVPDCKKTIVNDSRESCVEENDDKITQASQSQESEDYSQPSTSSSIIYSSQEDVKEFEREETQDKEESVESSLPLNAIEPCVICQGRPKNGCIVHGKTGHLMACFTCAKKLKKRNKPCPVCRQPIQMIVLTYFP
HIF-2a conf – confirmation of HIF-2a inhibitors | shares compounds with HIF-2a block | 786-0 RCC cells, HIF-2a luciferase reporter luminescence, overnight | inhibition, % at 18.8 µM | 56% of 1,800 active | AID 651580;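 active means mean inhibition across four replicates of at least 40 percent at the single tested concentration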
HIF-1a counter – HIF-1a inhibition counter-screen for HIF-2a hits; 72% of 1,800 active; MiaPaCa-2 HIF-1a luciferase reporter, desferoxamine, overnight; inhibition, % at 18.8 µM; AID 651589; shares compounds with HIF-2a block;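 active means mean inhibition of the reporter signal across four replicates at the single tested dose of 50% or more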
Starred values were filed as active, the others as inactive; ? = inconclusive; nt = no result shown.

SMILES | LMP1 NFkB inh | TWEAK-Fn14 inh | HIF-2a block | Shn3 3UTR inh | TRPM1 prom inh | TROY signal inh | HIF-2a conf | HIF-1a counter | others
c1ccc(-n2cnc3cc(NCc4ccncc4)ccc32)cc1 | 7 | 45 | -96 | -14 | -19 | 38 | nt | nt
Nc1nc(CCl)nc(Nc2cccc3ccccc23)n1 | nt | 23 | 40* | 1 | nt | 6 | nt | nt | Mdm2 MdmX conf=102*
CN(C)CCNC(=O)c1cccc(-c2cnc3c(NC=O)cc(-c4cc(F)c(F)c(F)c4)cn23)c1 | nt | -20 | 88* | 6 | nt | -15 | 8 | 107*
CCOc1ccc2nc(SCC(=O)N3c4ccccc4Sc4ccccc43)c(C#N)cc2c1 | 9 | -11 | 16 | 15 | 10 | 11 | nt | nt
CCCn1c(Nc2nc3ccccc3n2C)nc2ccccc21 | 25 | -4 | 91* | -21 | 7 | 16 | 58* | 105* | Mdm2 MdmX conf=103*
Cc1ccc(CC#N)c(-c2c(CC#N)ccc(C)c2C)c1C | -1 | -4 | 19 | -6 | nt | 0 | nt | nt
COc1ccc2[nH]cc(C(=O)CCl)c2c1 | -10 | 57* | 33 | -53 | 91* | 12 | nt | nt | Mdm2 MdmX conf=102*
CCOc1ccccc1C=C1CCc2ccccc2C1=O | -4 | -28 | -144 | -29 | nt | -25 | nt | nt
Cc1nc(SCc2nc3ccc(Cl)cc3[nH]2)c2oc3ccccc3c2n1 | 17 | -13 | 9 | -14 | 8 | 17 | nt | nt
Cn1c(SCC(=O)NCC2CCCO2)ncc(C(=O)Nc2ccc(F)cc2)c1=O (stereo not drawn) | -6 | 12 | -28 | -19 | 47 | -2 | nt | nt
NC(=O)c1ccc(OCC(=O)N2CCNC2=O)cc1 | -2 | 10 | 7 | -5 | 11 | -4 | nt | nt
O=C(NCCOc1ccccc1F)C1CC(=O)N(Cc2ccccc2)C1 (stereo not drawn) | 3 | 24 | 10 | 16 | 3 | -11 | nt | nt
C/C(=N\Nc1ccc2nncn2n1)c1ccccn1 | nt | -19 | -6 | 90* | nt | -10 | nt | nt | Mdm2 MdmX conf=83*
O=C(NCCCc1ccccc1)c1cccc(NC(=O)C2CCCC2)c1 | -2 | -8 | -9 | -15 | -2 | 2 | nt | nt
CCCc1nc2oc3c(NCCCN(C)C)ncnc3c2c2c1CCCC2 | -35 | -49 | 17 | -72 | 78* | -31 | nt | nt | Mdm2 MdmX conf=101*
c1ccc(-c2noc(-c3ccncc3)n2)nc1 | 6 | 35 | -136 | -49 | -10 | 2 | nt | nt
CCOC(=O)CCc1ccc(NC(=O)/C=C/c2ccc([N+](=O)[O-])o2)cc1 | -66 | 77* | 91* | 9 | ? | -9 | 54* | 107*
Cc1noc(/C=C/c2ccccn2)c1[N+](=O)[O-] | 23 | 56* | 73* | -54 | 54 | 23 | 86* | 106*
Cc1onc(-c2ccccc2)c1NC(=O)Nc1c(-c2ccccc2)noc1C | 1 | 0 | 20 | -1 | 5 | -10 | nt | nt
CC1(C)C2CCC(C2)C1(C)NC(=O)CN1CCCC1 (stereo not drawn) | 0 | 8 | 15 | -6 | 2 | 10 | nt | nt
Cc1ccc2nc(C)cc(Nc3ccc([N+](=O)[O-])cc3)c2c1 | -98 | -151 | 53* | 48 | 84* | -20 | 12 | 95*
CCCc1nn(C)c(C(=O)Nc2cccc(C)c2)c1Cl | -9 | 35 | -122 | -28 | -44 | 24 | nt | nt
COc1ccc(/C=C2\SC(=O)N(CCCC(=O)Nc3ccc(C(=O)O)cc3)C2=O)cc1 | 50* | 83* | 85* | 74 | nt | 73* | 97* | 91*
COc1ccc([C@H]2C[C@@H](O)[C@H](n3cc(COC(=O)c4ccccc4)nn3)CN2C(=O)C2CCCCC2)cc1 | 7 | -3 | 10 | -3 | nt | 5 | nt | nt
COc1ccc(/C=N/Nc2cc(C)nc3ccc(OC)cc23)c(OC)c1 | 70* | 86* | 92* | 96* | 85* | 82* | nt | nt | Mdm2 MdmX conf=103*
SMILES | LMP1 NFkB inh | TWEAK-Fn14 inh | HIF-2a block | Shn3 3UTR inh | TRPM1 prom inh | TROY signal inh | HIF-2a conf | HIF-1a counter | others
COc1ccccc1CN1CC(C(=O)N(C)Cc2ccc(C)o2)CCC1=O (stereo not drawn) | -6 | 7 | -44 | -20 | -13 | -16 | nt | nt
O=C(CCl)N1N=C(c2ccco2)CC1c1cccs1 (stereo not drawn) | 66* | 10 | 40* | -4 | 74* | 17 | -6 | 73*
O=C(C=Cc1ccccc1)CC(c1ccccc1)N1CCOCC1 (stereo not drawn) | -49 | 92* | 70* | 24 | 76* | -7 | -26 | 102*
CC(C)C(=O)N1CCN(c2ccc(NC(=O)c3ccc([N+](=O)[O-])o3)cc2)CC1 | -21 | -7 | 89* | 60 | 92* | 4 | 54* | 98*
COc1cc(C=C2C(=O)C=CC2=O)ccc1O | nt | 11 | 84* | nt | nt | -1 | 99* | 95*
Cn1nnnc1Sc1ncnc2scc(-c3ccc[nH]3)c12 | -10 | 70* | 72* | 71 | 84* | -1 | 41* | 100*
CC(=O)Nc1ccc(S(=O)(=O)N[C@@H](C)C(=O)N2CCN(C/C=C/c3ccccc3)CC2)cc1 | 3 | -1 | 8 | 5 | 10 | 2 | nt | nt
C(=N\Nc1nc2ccccc2[nH]1)/c1ccccn1 | -1 | 100* | 73* | 89* | 83* | 82* | -19 | -36
COc1ccc(C[C@H]2CN3C(=NC[C@@H]3C(C)C)N2CCNC(=O)CCC2CCCCC2)cc1 | -5 | -11 | -19 | 66 | -21 | 9 | nt | nt
CC(C)c1cccc(OCCCCN(C)C)c1 | -2 | -10 | 7 | -11 | -8 | 0 | nt | nt
Cc1ccc(C)c(Nc2c(F)c(F)c(F)c(F)c2C(=O)O)c1 | 5 | -12 | 16 | 6 | 9 | -1 | nt | nt
CCCCCCCCCCCCCCCCn1cc[n+](CC(C)=O)c1 | 15 | -16 | 56* | 84 | 39 | 30 | 64* | 106*
Cc1onc(-c2ccccc2Cl)c1-c1nc(-c2ccccn2)no1 | -1 | 32 | 2 | 8 | 4 | 18 | nt | nt
